This is an account of results in PubChem BioAssay (NCATS).

Results filed as inconclusive are left out. Unmarked numbers belong to inactive results. The source made the active and inactive calls. Calls follow the shape of the dose curve; as a rule, active = well fitted activation curve with a large enough effect; inconclusive = small, poorly fitted or top-dose-only effect; inactive = flat fitted curve, though single readings scatter.
Potency is read from the fitted curve at half-maximal effect.

Chain of Cellular tumor antigen p53 (Homo sapiens) (P04637 whole entry, looked up): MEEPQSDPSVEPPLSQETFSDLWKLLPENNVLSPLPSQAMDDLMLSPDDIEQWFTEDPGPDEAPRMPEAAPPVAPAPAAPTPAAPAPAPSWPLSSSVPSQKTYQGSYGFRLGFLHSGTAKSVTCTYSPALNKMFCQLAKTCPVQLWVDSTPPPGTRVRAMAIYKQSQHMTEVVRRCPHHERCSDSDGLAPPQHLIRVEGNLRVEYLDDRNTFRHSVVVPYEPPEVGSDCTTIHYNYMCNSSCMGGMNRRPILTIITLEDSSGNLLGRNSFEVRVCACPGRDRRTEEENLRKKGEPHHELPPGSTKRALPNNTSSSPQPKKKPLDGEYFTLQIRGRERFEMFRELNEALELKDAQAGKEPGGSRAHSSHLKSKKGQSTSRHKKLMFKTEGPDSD

This test has as its target Cellular tumor antigen p53 (Homo sapiens) (UniProt P04637). As to the kind of experiment: Primary qHTS for small molecule compounds that upregulate eGFP-tagged delta133p53alpha (in C-terminal) cells. (AID 2060324).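 As to GFP increase (activation): 0% = DMSO wells and 100% = 57.5 µM 5-azacytidine.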 To be noted: NCI-H358 delta133p53alpha-eGFP (C-terminal tag), GFP fluorescence imaging, 24 h; series mostly up to 57.5 µM; GFP increase (activation): at the top concentration. The source says: Assay Development and Screening Technology
National Center for Advancing Translational Sciences (NCATS),
National Institute of Health (NIH), Rockville, Maryland
Cellular senescence (CS) is one of the hallmarks of aging and age-related diseases. Senescent cells are characterized by an irreversible growth arrest, an increase in senescence-associated beta-galactosidase (SA-beta-gal) activity and p16INK4a expression, an activation of the DNA damage response pathways, and the emergence of a senescence-associated secretory phenotype (SASP).
Delta133p53alpha, a human/primate-specific p53 protein isoform, delays or inhibits the induction of CS and SASP in various types of human cells, including progeria-derived fibroblasts, primary normal astrocytes, and CD8+ T lymphocytes. Induction of delta133p53alpha with small molecule compounds may provide therapeutic opportunities for inhibition of senescence/SASP-associated pathologies in progeria syndromes, astrocyte-mediated neuroprotection in neurodegenerative diseases, and possibly prevention and treatment of a wider range of senescence- and aging-associated diseases.
Here we report the development and validation of a cell-based quantitative high throughput screening (qHTS) assay in 1,536-well format. This qHTS assay uses the NCI-H358 cell line with doxycycline-inducible expression of enhanced green fluorescent protein (eGFP)-tagged delta133p53alpha, which allows efficient and highly quantitative measurement of the protein levels.
PROTOCOL TABLE (as described by Inglese J, Shamu CE and Guy RK. 2007)
SEQUENCE No. (e.g., 1, 2, 3, etc.); […] (e.g., Cells, Incubation, Reagent, etc.); VALUE; DESCRIPTION.
1; Cells; 4uL; 800 doxycycline treated cells / well in doxycycline-free media, 1536-well black, clear-bottom low base Aurora microplates.
2; Compounds; 23 nL; Kalypsis pin tool (Wako) equipped with 1536-well pin heads, 5-azacytidine positive control.
3; Incubation; 24 hr; 37C, 5% CO2; 95% relative humidity.
4; Aspiration; 1x; BioTek EL406 washer dispenser (Agilent).
5; Fixing; 3.5% paraformaldehyde, BioTek EL406 washer dispenser (Agilent).
6; Washing; 1x PBS; BioTek EL406 washer dispenser (Agilent).
7; Nuclei staining; 1:1000 dilution of Hoechst 33342 (Thermofisher), BioTek EL406 washer dispenser (Agilent).
8; Incubation; 20 min; in the dark at room temperature.
9; Washing; 2x, 1x PBS (ThermoFisher), BioTek EL406 washer dispenser (Agilent).
10; Reagent; 10 uL; 1x PBS per well, sealed with clear adhesive tape.
11; Detection; Fluorescence, Acumen eX3 laser scanning cytometer (STP Labtech), GFP filters […].
NOTES (numbers refer to sequence numbers above).
1. NCI-H358 cells expressing eGFP-tagged delta133p53alpha were grown in T75 culture flasks and treated with doxycycline for 24h, at 10 ng/ml for eGFP-D133p53a cells (N-terminal cell) and 100 ng/ml for D133p53a-eGFP cells (C-terminal cells). Cells were trypsinized, counted using a Counted 3 Automated Cell Counter (Thermo Fisher), and diluted to a concentration of 200,000 cells/ml. A Multidrop Combi Reagent Dispenser (ThermoFisher) was used to dispense 800 cells/well in […] of doxycycline-free media, into 1536-well black/clear bottom low base plates (AuroraMicroplates).
2. After plating cells, 23 nl of compound library, DMSO vehicle control or positive control (5-azacytidine) were transferred by Pin Tool (Wako). The plate map layout was the same for each plate: (column 1) non-doxycycline treated cells + DMSO vehicle control; (column 2) doxycycline treated cells + DMSO vehicle control baseline; (column 3) doxycycline treated cells + positive control 57.5 uM final concentration 5-azacytidine; (column 4) doxycycline treated cells + serial dilution of 5-azacytidine, 16-point 1:2 titration spanning 1.8 nM to […] final concentration; (columns 5-48) doxycycline treated cells + titration of library compounds.
3. Cells were incubated at 37 °C, 5 % CO2, 95% RH with breathable metal lid for 24h.
4-10. […] […]
(qHTS replaces the single test concentration by a dilution series.)
`O=C(O)Cc1cnc[nH]1`: the “GFP increase (activation)” value is 0.616%.

In the case of `CCCCc1ccc(C(=O)O)nc1`, the “GFP increase (activation)” value was -6.11%.

For `NC(=O)CI`, the “GFP increase (activation)” value was -0.997%.

Consider `O=C(O)CC[N+](=O)[O-]`, for which the “GFP increase (activation)” value was -1.52%.

For the compound `Clc1cnc(Oc2ccc(Oc3ncc(Cl)cc3Cl)cc2)c(Cl)c1`, the “GFP increase (activation)” value was -4.08%.

Turning to `[Cl-].[Cl][Pt].[NH2-].[NH2-].c1ccncc1`, the “GFP increase (activation)” value was 3.65%.

For the compound `CCCN1CCC[C@@H]2Cc3[nH]ncc3C[C@H]21`, the Potency result was “inactive”.

With `C[N+](C)(C)CC#CCOC(=O)Nc1cccc(Cl)c1`, the “GFP increase (activation)” value was 10.1%.

As for `C[N+]1(C)CCOC(O)(c2ccc(-c3ccc(C4(O)C[N+](C)(C)CCO4)cc3)cc2)C1` (stereo not given), the “GFP increase (activation)” value is 1.19%.

Regarding `C=CCN1CC[C@]23CCCCC2[C@H]1Cc1ccc(O)cc13` (stereo not given in full), the “GFP increase (activation)” value is 0.0659%.

Turning to `CCCN1CC[C@@H]2c3cc(O)ccc3CC[C@@H]21`, the “GFP increase (activation)” value was -11.7%.

On to `NC(=NCCC[C@H](N)C(=O)O)N[N+](=O)[O-]`, for which the “GFP increase (activation)” value is -5.42%.

As to `NC(=O)CN1CC(O)CC1=O` (stereo not given), the “GFP increase (activation)” value was 8.98%.

Turning to `N[C@@]1(C(=O)O)CC[C@@H](C(=O)O)C1`, the “GFP increase (activation)” value was -8.87%.

In the case of `CCCN(CCC)CCc1ccc(O)c(O)c1`, the “GFP increase (activation)” value is -3.85%.

For the compound `C[C@H]1C2Cc3ccc(O)cc3[C@@]1(C)CCN2CC1CC1`, the “GFP increase (activation)” value was 2.73%.

In the case of `c1ccc2cc(CC3=NCCN3)ccc2c1`, the “GFP increase (activation)” value is 0.2%.

Turning to `CC(C)NC(C)Cc1ccc(I)cc1` (stereo not given), the “GFP increase (activation)” value is -5.77%.

On to `NC(=O)c1ccc(OCC(O)CN2CC=C(c3ccc(F)cc3)CC2)cc1` (stereo not given), for which the “GFP increase (activation)” value is -1.18%.

In the case of `CN(N=O)c1ccc(O)c(O)c1`, the “GFP increase (activation)” value is 10.1%.

For the compound `O=C(O)[C@@H]1CCN1`, the “GFP increase (activation)” value is -4.23%.

On to `CC(C)c1cccc(C(C)C)c1O`, for which the “GFP increase (activation)” value was -8.31%.

Take `O=c1[nH]c2ccccc2n1CCCN1CCC(n2c(=O)[nH]c3cc(Cl)ccc32)CC1`: the “GFP increase (activation)” value was 0.805%.

With `NCC(CP(=O)(O)O)c1ccc(Cl)cc1` (stereo not given), the “GFP increase (activation)” value is 8.18%.

Turning to `N#C/C(=C/c1ccc(O)c(O)c1)C(N)=S`, the “GFP increase (activation)” value is 7.81%.

With `COc1ccc2c(c1)C13CCCCC1C(C2)N(C)CC3` (stereo not given), the “GFP increase (activation)” value is -0.931%.

With `CC(N)c1cccc(Cl)c1Cl` (stereo not given), the “GFP increase (activation)” value was 0.375%.

With `C[N+]1(C)C2CCC1CC(OC(=O)c1c[nH]c3ccccc13)C2` (stereo not given), the “GFP increase (activation)” value was -16.9%.

Consider `C#CCN[C@H](C)Cc1ccccc1`, for which the “GFP increase (activation)” value was 3.48%.

Consider `CCCN(CCC)C1CCc2cccc(O)c2C1` (stereo not given), for which the “GFP increase (activation)” value is -2.01%.

With `Oc1ccc2c3c1O[C@H]1c4oc5ccccc5c4C[C@@]4(O)C(C2)N(CC2CC2)CCC314` (stereo not given in full), the “GFP increase (activation)” value was 15%.

Consider `Clc1cc(I)cc(Cl)c1NC1=NCCN1`, for which the “GFP increase (activation)” value was 0.566%.

For `Cc1o[nH]c(=O)c1CC(N)C(=O)O` (stereo not given), the “GFP increase (activation)” value was -0.144%.

For the compound `COc1ccc2c(c1O)-c1cccc3c1[C@@H](C2)N(C)CC3`, the “GFP increase (activation)” value was 9.05%.

As for `C[C@]12Cc3cn4c(nc3C=C1CCC1C2CC[C@@]2(C)[C@H]1CC[C@@]2(O)C#N)nc1ccccc14` (stereo not given in full), the Potency is 30.1 µM (active).

With `OCc1cnc[nH]1`, the “GFP increase (activation)” value was -0.0767%.

Take `NC(CP(=O)(O)O)C(=O)O` (stereo not given): the “GFP increase (activation)” value was 2.96%.

For `COC(=O)N1CCN(C(=O)Cc2ccc(Cl)c(Cl)c2)C(CN2CCCC2)C1` (stereo not given), the “GFP increase (activation)” value is 1.82%.

Regarding `COc1ccc2c(c1OC)C(=O)O[C@H]2[C@@H]1c2cc3c(cc2CCN1C)OCO3`, the “GFP increase (activation)” value is 1.83%.

On to `CC(=O)[C@H]1CC[C@H]2[C@@H]3CC[C@H]4C[C@H](O)CC[C@]4(C)[C@H]3C(=O)C[C@]12C`, for which the “GFP increase (activation)” value is -3.85%.
